{
  "source": "PubChem BioAssay (Tox21)",
  "key": {"[1]": {"molecular_target": "Thyrotropin-releasing hormone receptor (Homo sapiens) (UniProt P34981)", "sequence (P34981 whole entry, looked up)": "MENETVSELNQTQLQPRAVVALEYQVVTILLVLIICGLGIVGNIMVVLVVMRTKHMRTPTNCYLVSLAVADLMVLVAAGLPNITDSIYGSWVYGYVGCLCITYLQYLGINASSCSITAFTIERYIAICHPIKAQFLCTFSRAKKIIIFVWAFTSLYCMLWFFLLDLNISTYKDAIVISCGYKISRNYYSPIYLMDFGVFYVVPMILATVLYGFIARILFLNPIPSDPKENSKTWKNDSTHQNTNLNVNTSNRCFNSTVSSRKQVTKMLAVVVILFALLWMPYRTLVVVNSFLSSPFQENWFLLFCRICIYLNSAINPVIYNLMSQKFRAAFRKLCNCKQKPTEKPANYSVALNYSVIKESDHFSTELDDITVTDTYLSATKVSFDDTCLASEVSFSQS", "assay": "qHTS assay to identify small molecule agonists of the thyrotropin-releasing hormone receptor (TRHR) signaling pathway (AID 1346891; calls by dose curve;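 also: HEK293 cells expressing TRHR with calcium dye readout; series mostly up to about 58 µM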)", "in_short": "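Overnight-plated (18 h, 37 °C, 5% CO2) TRHR-Hek293 cells; 2 h calcium dye at 37 °C; compound in DMSO; 3-min kinetic fluorescence read.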"}, "[2]": {"assay": "Human pregnane X receptor (PXR) small molecule agonists, qHTS cell viability counter screen (AID 1346977); also: nearly all actives have a fitted effect of over 50% in size", "in_short": "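After a 5hr pre-incubation, PXR-Luc HepG2 cells received compounds plus positive control in DMSO and were kept 24hr at 37C. Cell viability was quantified by fluorescence from CellTiter-Fluor added for the final hour.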"}, "[3]": {"assay": "Caspase-3/7 induction in HepG2 cells by small molecules, qHTS assay (AID 1346978); also: nearly all actives have a fitted effect of over 15% in size", "in_short": "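Wild-type HepG2 cells (2,000/well) were settled 5 h at 37 C, 5% CO2, then exposed to compounds in DMSO for 17 h. Caspase-3/7 activity was read by luminescence 30 min after adding Caspase-Glo 3/7 reagent at room temperature.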"}, "[4]": {"assay": "Caspase-3/7 induction in CHO-K1 cells by small molecules, qHTS cell viability counter screen (AID 1346979); also: nearly all actives have a fitted effect of over 35% in size", "in_short": "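Multiplexed with Caspase-Glo 3/7 in CHO-K1 cells, this counter screen added CellTiter-Fluor after 16hr of compound exposure and recorded fluorescence 1hr later.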"}, "[5]": {"assay": "Caspase-3/7 induction in CHO-K1 cells by small molecules, qHTS assay (AID 1346980); also: nearly all actives have a fitted effect of over 15% in size", "in_short": "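Wild-type cells were seeded at 1,500 per well and settled 5 hr at 37 C, 5% CO2, then exposed to DMSO-dissolved compounds for 17 hr. Caspase-Glo 3/7 reagent was added, and luminescence was read after 30min at room temperature.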"}, "[6]": {"assay": "Caspase-3/7 induction in HepG2 cells by small molecules, qHTS cell viability counter screen (AID 1346981); also: series mostly up to about 92 µM; nearly all actives have a fitted effect of over 30% in size", "in_short": "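CellTiter-Fluor fluorescence measured viability in the same wells used for Caspase-Glo 3/7. HepG2 (wild type) at 2,000 cells/well were pre-incubated 5 hr, dosed, and given reagent at 16 hr, with 1 hr further at 37C.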"}, "[7]": {"molecular_target": "Nuclear receptor subfamily 1 group I member 2 (Homo sapiens) (UniProt O75469)", "sequence (O75469 whole entry, looked up)": "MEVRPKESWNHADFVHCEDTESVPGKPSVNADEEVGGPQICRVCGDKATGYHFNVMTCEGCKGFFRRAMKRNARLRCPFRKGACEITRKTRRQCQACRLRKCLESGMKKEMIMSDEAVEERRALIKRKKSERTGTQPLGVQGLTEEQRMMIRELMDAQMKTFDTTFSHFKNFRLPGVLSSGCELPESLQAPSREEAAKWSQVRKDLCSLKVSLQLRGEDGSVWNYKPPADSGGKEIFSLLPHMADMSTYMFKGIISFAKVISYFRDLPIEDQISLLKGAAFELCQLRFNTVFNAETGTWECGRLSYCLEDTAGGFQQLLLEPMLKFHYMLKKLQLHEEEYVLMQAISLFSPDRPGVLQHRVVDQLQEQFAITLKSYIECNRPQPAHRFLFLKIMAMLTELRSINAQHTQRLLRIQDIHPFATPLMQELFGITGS", "assay": "Human pregnane X receptor (PXR) small molecule agonists, qHTS assay (AID 1346982); also: nearly all actives have a fitted effect of over 35% in size; also: potency is read from the fitted curve at half-maximal effect", "in_short": "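Agonist mode: luminescence from ONE-Glo after 24 h compound exposure at 37C in HepG2 cells carrying hPXR-responsive CYP3A4 luciferase, plated in charcoal-stripped serum medium 5 h beforehand.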"}, "[8]": {"molecular_target": "Nuclear receptor subfamily 1 group I member 2 (Rattus norvegicus) (UniProt Q9R1A7)", "sequence (Q9R1A7 whole entry, looked up)": "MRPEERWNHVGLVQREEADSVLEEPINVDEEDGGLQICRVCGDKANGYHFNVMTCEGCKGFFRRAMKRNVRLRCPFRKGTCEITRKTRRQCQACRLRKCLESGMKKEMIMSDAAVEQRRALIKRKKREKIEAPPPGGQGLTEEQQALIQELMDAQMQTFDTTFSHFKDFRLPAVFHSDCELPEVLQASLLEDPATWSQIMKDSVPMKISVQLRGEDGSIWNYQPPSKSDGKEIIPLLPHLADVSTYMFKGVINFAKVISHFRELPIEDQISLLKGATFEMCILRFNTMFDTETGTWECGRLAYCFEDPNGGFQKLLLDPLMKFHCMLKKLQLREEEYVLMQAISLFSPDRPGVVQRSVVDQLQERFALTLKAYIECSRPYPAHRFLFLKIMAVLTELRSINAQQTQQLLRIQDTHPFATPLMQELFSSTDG", "assay": "Rat pregnane X receptor (rPXR) activation by small molecules, qHTS assay (AID 1346983); also: nearly all actives have a fitted effect of over 20% in size", "conditions": "rPXR luciferase reporter cells, One-Glo luminescence, 24 h; max activation: active compounds read high", "in_short": "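Cell-based rPXR luciferase reporter assay, 2,000 cells per well, rested 5hr at 37 C before compound addition in DMSO, then 24 hr at 37 C. One-Glo reagent was added and luminescence read after 30 min at room temperature.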"}, "[9]": {"molecular_target": "Nuclear receptor subfamily 1 group I member 2 (Homo sapiens) (UniProt O75469)", "assay": "CYP3A4 induction through human pregnane X receptor (PXR) by small molecules, qHTS assay (AID 1346984); also: nearly all actives have a fitted effect of over 40% in size", "in_short": "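Read-out is luminescence after One-Glo addition, following a 3 hr, 37C incubation with Luciferin-IPA CYP3A4 substrate (3uM final). Before that, compounds were on DPX-2 cells (HepG2 co-transfected with PXR element plus CYP3A4-promoter luciferase) for 24 hr at 37C.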"}, "[10]": {"molecular_target": "Nuclear receptor subfamily 1 group I member 2 (Homo sapiens) (UniProt O75469)", "assay": "Human pregnane X receptor (PXR) activation by small molecules, qHTS assay (AID 1346985); also: nearly all actives have a fitted effect of over 40% in size", "in_short": "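DPX-2 cells (HepG2 co-transfected with a PXR response element and a CYP3A4-promoter luciferase construct) were seeded at 2,000 per well, rested 5 hr at 37C, then exposed to DMSO-dissolved compounds for 24 hr. Activation was read as luciferase luminescence.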"}},
  "note": "Values without a mark were called inactive. Results filed as inconclusive are left out. A call without a number means that no potency is given here. Calls of active or inactive are those of the source. Unless noted, calls follow the shape of the dose curve; as a rule, active = well fitted curve in the direction sought with a large enough effect in the repeat runs; inconclusive = weak or mixed curves; inactive = no such curve, though single readings can be large; an effect the other way counts as inactive or inconclusive.",
  "data": [
    {"smiles": "C[N+](C)(C)CC[N+]1(C)Cc2c(Cl)c(Cl)c(Cl)c(Cl)c2C1", "values": [
      {"measurement": "outcome", "setting": "[1]", "result": "inactive"},
      {"measurement": "Potency", "setting": "[2]", "result": "inactive"},
      {"measurement": "outcome", "setting": "[3]", "result": "inactive"},
      {"measurement": "Potency", "setting": "[4]", "result": "inactive"},
      {"measurement": "outcome", "setting": "[5]", "result": "inactive"},
      {"measurement": "outcome", "setting": "[6]", "result": "inactive"},
      {"measurement": "Potency", "setting": "[7]", "result": "inactive"},
      {"measurement": "max activation", "setting": "[8]", "result": -3.39, "unit": "%"},
      {"measurement": "Potency", "setting": "[9]", "result": "inactive"},
      {"measurement": "Potency", "setting": "[10]", "result": "inactive"}
    ]},
    {"smiles": "Nc1nc2c(ncn2CCC(CO)CO)c(=O)[nH]1", "values": [
      {"measurement": "outcome", "setting": "[1]", "result": "inactive"},
      {"measurement": "Potency", "setting": "[2]", "result": "inactive"},
      {"measurement": "outcome", "setting": "[3]", "result": "inactive"},
      {"measurement": "Potency", "setting": "[4]", "result": "inactive"},
      {"measurement": "outcome", "setting": "[5]", "result": "inactive"},
      {"measurement": "outcome", "setting": "[6]", "result": "inactive"},
      {"measurement": "Potency", "setting": "[7]", "result": "inactive"},
      {"measurement": "max activation", "setting": "[8]", "result": 3.6, "unit": "%"},
      {"measurement": "Potency", "setting": "[9]", "result": "inactive"},
      {"measurement": "Potency", "setting": "[10]", "result": "inactive"}
    ]},
    {"smiles": "Oc1ccc2c(c1)OC[C@@H](N1CCC(O)(c3ccc(F)cc3)CC1)[C@H]2O", "values": [
      {"measurement": "outcome", "setting": "[1]", "result": "inactive"},
      {"measurement": "Potency", "setting": "[2]", "result": "inactive"},
      {"measurement": "outcome", "setting": "[3]", "result": "inactive"},
      {"measurement": "Potency", "setting": "[4]", "result": "inactive"},
      {"measurement": "outcome", "setting": "[5]", "result": "inactive"},
      {"measurement": "outcome", "setting": "[6]", "result": "inactive"},
      {"measurement": "Potency", "setting": "[7]", "result": "11.9 µM (active)"}
    ]},
    {"smiles": "CCCCCCCCCCCCI", "values": [
      {"measurement": "outcome", "setting": "[1]", "result": "inactive"},
      {"measurement": "Potency", "setting": "[2]", "result": "inactive"},
      {"measurement": "outcome", "setting": "[3]", "result": "inactive"},
      {"measurement": "Potency", "setting": "[4]", "result": "inactive"},
      {"measurement": "outcome", "setting": "[5]", "result": "inactive"},
      {"measurement": "Potency", "setting": "[7]", "result": "inactive"}
    ]},
    {"smiles": "COC(=O)CCCCCCCCC(=O)OC", "values": [
      {"measurement": "outcome", "setting": "[1]", "result": "inactive"},
      {"measurement": "Potency", "setting": "[2]", "result": "inactive"},
      {"measurement": "outcome", "setting": "[3]", "result": "inactive"},
      {"measurement": "Potency", "setting": "[4]", "result": "inactive"},
      {"measurement": "outcome", "setting": "[5]", "result": "inactive"},
      {"measurement": "Potency", "setting": "[7]", "result": "inactive"}
    ]},
    {"smiles": "NCC[C@H](O)C(=O)N[C@@H]1C[C@H](N)[C@@H](O[C@H]2O[C@H](CN)[C@@H](O)[C@H](O)[C@H]2O)[C@H](O)[C@H]1O[C@H]1O[C@H](CO)[C@@H](O)[C@H](N)[C@H]1O", "values": [
      {"measurement": "activation", "setting": "[1]", "result": "-0.0262% [at 0.218 µM]"},
      {"measurement": "activity change, negative = cytotoxicity", "setting": "[2]", "result": "-0.464% [at 0.349 µM]"},
      {"measurement": "caspase activation", "setting": "[3]", "result": "-1.92% [at 0.349 µM]"},
      {"measurement": "activity change, negative = cytotoxicity", "setting": "[4]", "result": "-5.52% [at 0.349 µM]"},
      {"measurement": "caspase-3/7 activation", "setting": "[5]", "result": "-0.155% [at 0.349 µM]"},
      {"measurement": "activity change, negative = cytotoxicity", "setting": "[6]", "result": "-0.33% [at 0.349 µM]"},
      {"measurement": "activation", "setting": "[7]", "result": "-0.318% [at 0.349 µM]"},
      {"measurement": "max activation", "setting": "[8]", "result": -10.2, "unit": "%"},
      {"measurement": "Potency", "setting": "[9]", "result": "inactive"},
      {"measurement": "Potency", "setting": "[10]", "result": "inactive"}
    ]},
    {"smiles": "CCC(C)(C)C1CCC(OC)CC1", "note": "(stereo not drawn)", "values": [
      {"measurement": "outcome", "setting": "[1]", "result": "inactive"},
      {"measurement": "Potency", "setting": "[2]", "result": "inactive"},
      {"measurement": "outcome", "setting": "[3]", "result": "inactive"},
      {"measurement": "Potency", "setting": "[4]", "result": "inactive"},
      {"measurement": "outcome", "setting": "[5]", "result": "inactive"},
      {"measurement": "Potency", "setting": "[7]", "result": "30.6 µM (active)"}
    ]},
    {"smiles": "CCCCCN(CCCCC)C(=O)C(CCC(=O)O)NC(=O)c1ccc(Cl)c(Cl)c1", "note": "(stereo not drawn)", "values": [
      {"measurement": "outcome", "setting": "[1]", "result": "inactive"},
      {"measurement": "Potency", "setting": "[2]", "result": "inactive"},
      {"measurement": "outcome", "setting": "[3]", "result": "inactive"},
      {"measurement": "Potency", "setting": "[4]", "result": "inactive"},
      {"measurement": "outcome", "setting": "[5]", "result": "inactive"},
      {"measurement": "outcome", "setting": "[6]", "result": "inactive"},
      {"measurement": "Potency", "setting": "[7]", "result": "inactive"}
    ]},
    {"smiles": "OCCCCCCO", "values": [
      {"measurement": "outcome", "setting": "[1]", "result": "inactive"},
      {"measurement": "Potency", "setting": "[2]", "result": "inactive"},
      {"measurement": "outcome", "setting": "[3]", "result": "inactive"},
      {"measurement": "Potency", "setting": "[4]", "result": "inactive"},
      {"measurement": "outcome", "setting": "[5]", "result": "inactive"},
      {"measurement": "Potency", "setting": "[7]", "result": "inactive"}
    ]},
    {"smiles": "CC1(C)OC(=O)Nc2ccc(Br)cc21", "values": [
      {"measurement": "outcome", "setting": "[1]", "result": "inactive"},
      {"measurement": "Potency", "setting": "[2]", "result": "inactive"},
      {"measurement": "outcome", "setting": "[3]", "result": "inactive"},
      {"measurement": "Potency", "setting": "[4]", "result": "inactive"},
      {"measurement": "outcome", "setting": "[5]", "result": "inactive"},
      {"measurement": "outcome", "setting": "[6]", "result": "inactive"},
      {"measurement": "Potency", "setting": "[7]", "result": "23.7 µM (active)"}
    ]},
    {"smiles": "O=C1OC(=O)c2cc([N+](=O)[O-])ccc21", "values": [
      {"measurement": "outcome", "setting": "[1]", "result": "inactive"},
      {"measurement": "Potency", "setting": "[2]", "result": "inactive"},
      {"measurement": "outcome", "setting": "[3]", "result": "inactive"},
      {"measurement": "Potency", "setting": "[4]", "result": "inactive"},
      {"measurement": "outcome", "setting": "[5]", "result": "inactive"},
      {"measurement": "Potency", "setting": "[7]", "result": "inactive"}
    ]},
    {"smiles": "CC(=O)OC(C)(C)C", "values": [
      {"measurement": "outcome", "setting": "[1]", "result": "inactive"},
      {"measurement": "Potency", "setting": "[2]", "result": "inactive"},
      {"measurement": "outcome", "setting": "[3]", "result": "inactive"},
      {"measurement": "Potency", "setting": "[4]", "result": "inactive"},
      {"measurement": "outcome", "setting": "[5]", "result": "inactive"},
      {"measurement": "outcome", "setting": "[6]", "result": "inactive"},
      {"measurement": "Potency", "setting": "[7]", "result": "inactive"}
    ]}
  ]
}
